Data on eight compounds can be found in PubChem BioAssay (NCATS).

Test [1] has as its target DNA repair nuclease/redox regulator APEX1 (Homo sapiens) (UniProt P27695). Briefly: qHTS Validation Assay for Inhibitors of the Human Apurinic/apyrimidinic Endonuclease 1 (APE1) (AID 1705; note: potency is the fitted concentration of half-maximal effect). The essentials: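 Fluorogenic double-stranded THF abasic-site substrate (5'-TAMRA/3'-BHQ-2), 50 nM final. Enzyme preincubated with compound 15 min at room temperature, then substrate added. Kinetic fluorescence (ex 525/em 598 nm) read three times at 60 s intervals; activity taken as third-minus-first read difference.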
In general terms: In qHTS, concentration-response curves come from the screen itself.

A short description of test [2]: Counterscreen for APE1 Inhibitors: Fluorescent Dye Displacement Validation Assay (AID 1707). The essentials: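 Thiazole Orange displacement from dsDNA: 250 nM ThO with 50 nM TAMRA-labelled abasic-site (tetrahydrofuran) duplex in 50 mM Tris-HCl pH7.5, 50mM NaCl, 2 mM MgCl2, 0.01% Tween-20. Loss of endpoint fluorescence (ex 480 nm, em 540 nm) flags DNA binders.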
A general note: The purpose of a counterscreen is to sort out artefacts and off-target activity.

Test [3] has as its target Endonuclease 4 (Escherichia coli (strain K12)) (UniProt P0A6C1). Briefly: Counterscreen for APE1 Inhibitors: qHTS Validation Assay for Inhibitors of Endonuclease IV (AID 1708). Note: potency is the fitted concentration of half-maximal effect. A digest of the protocol:
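2 nM enzyme was preincubated with compounds for 15 min at room temperature in 50 mM Tris-HCl pH 7.5, 50 mM NaCl, 2 mM MgCl2, 1 mM DTT, 0.01% Tween-20. 50 nM THF-abasic TAMRA/BHQ-2 duplex substrate started the reaction.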

Test [4] can be described thus: qHTS for differential inhibitors of proliferation of Plasmodium falciparum line 7G8 (AID 1815).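 Note: parasite growth measured after three days of incubation.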 Note: potency is the fitted concentration of half-maximal effect.
Test [5] is described as follows: qHTS for differential inhibitors of proliferation of Plasmodium falciparum line GB4 (AID 1816).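 Note: parasite growth measured after 72 h incubation.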 Note: potency is the fitted concentration of half-maximal effect. The following applies: Potency: Plasmodium falciparum GB4 proliferation inhibition.
Test [6] can be described thus: qHTS for differential inhibitors of proliferation of Plasmodium falciparum line 3D7 (AID 1876). Note: potency is the fitted concentration of half-maximal effect.
Test [7] in a line: qHTS for differential inhibitors of proliferation of Plasmodium falciparum line D10 (AID 1877).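 Note: parasites grown with compound for 72 h before DNA staining.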 Note: potency is the fitted concentration of half-maximal effect.
A short description of test [8]: qHTS for differential inhibitors of proliferation of Plasmodium falciparum line Dd2 (AID 1882). Note: nearly all actives have a fitted effect of over 65% in size. Note: potency is the fitted concentration of half-maximal effect. The following applies: Potency: Plasmodium falciparum Dd2 proliferation inhibition. The essentials:
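SYBR Green I DNA fluorescence read-out, ex 485/em 535 nm. Signals were normalized to 0.29 uM artemisinin and DMSO wells, then corrected using vehicle-only plates flanking each stack. Parasite growth ran 72 h in erythrocytes before lysis.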

Test [9] is described as follows: qHTS for differential inhibitors of proliferation of Plasmodium falciparum line W2 (AID 1883).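 Note: parasites grown with compound for 72 h before lysis and staining.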 Note: potency is the fitted concentration of half-maximal effect. The following applies: Potency: Plasmodium falciparum W2 proliferation inhibition.
Test [10] is described as follows: qHTS for differential inhibitors of proliferation of Plasmodium falciparum line HB3 (AID 1886).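 Note: parasites grown with compound for 72 h before SYBR Green readout.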 Note: potency is the fitted concentration of half-maximal effect. The following applies: Potency: Plasmodium falciparum HB3 proliferation inhibition.
In test [11] the target is Ferritin light chain (Equus caballus) (UniProt P02791). Briefly: qHTS Validation Assay for Identification of Novel General Anesthetics (AID 2323). Note: series mostly up to about 77 µM. A digest of the protocol: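 Horse-spleen apoferritin (10 uM) in PBS with 50% saturated 1-aminoanthracene; compounds pin-transferred, 10 min at room temperature. Fluorescence read at 380/535 nm, normalized to free 1-AMA and 1-AMA/apoferritin values; four-parameter Hill fit.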
Sequence of Ferritin light chain (Equus caballus) (P02791 2-175 limits assumed): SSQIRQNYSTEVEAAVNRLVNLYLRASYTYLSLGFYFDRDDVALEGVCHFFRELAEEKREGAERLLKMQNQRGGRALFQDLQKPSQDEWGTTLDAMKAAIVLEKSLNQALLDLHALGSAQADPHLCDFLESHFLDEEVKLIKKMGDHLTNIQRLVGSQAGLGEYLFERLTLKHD

For test [12], the target named is ATP-dependent DNA helicase Q1 (Homo sapiens) (UniProt P46063). As to the kind of experiment: qHTS Validation Assay for Inhibitors of RecQ-Like Dna Helicase 1 (RECQ1) (AID 2353). Note: potency is the fitted concentration of half-maximal effect. The essentials: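 50 nM RECQ1T1 preincubated 15 min with compound in Tris pH 8.0 buffer with MgCl2, DTT, Tween-20 and 2.5 ug/ml poly(dI-dC); started with 200 nM TAMRA/BHQ-2 forked duplex and 2 mM ATP. Unwinding read as fluorescence (525/598 nm), two reads 2 h apart.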
Sequence of ATP-dependent DNA helicase Q1 (Homo sapiens) (P46063 whole entry, looked up): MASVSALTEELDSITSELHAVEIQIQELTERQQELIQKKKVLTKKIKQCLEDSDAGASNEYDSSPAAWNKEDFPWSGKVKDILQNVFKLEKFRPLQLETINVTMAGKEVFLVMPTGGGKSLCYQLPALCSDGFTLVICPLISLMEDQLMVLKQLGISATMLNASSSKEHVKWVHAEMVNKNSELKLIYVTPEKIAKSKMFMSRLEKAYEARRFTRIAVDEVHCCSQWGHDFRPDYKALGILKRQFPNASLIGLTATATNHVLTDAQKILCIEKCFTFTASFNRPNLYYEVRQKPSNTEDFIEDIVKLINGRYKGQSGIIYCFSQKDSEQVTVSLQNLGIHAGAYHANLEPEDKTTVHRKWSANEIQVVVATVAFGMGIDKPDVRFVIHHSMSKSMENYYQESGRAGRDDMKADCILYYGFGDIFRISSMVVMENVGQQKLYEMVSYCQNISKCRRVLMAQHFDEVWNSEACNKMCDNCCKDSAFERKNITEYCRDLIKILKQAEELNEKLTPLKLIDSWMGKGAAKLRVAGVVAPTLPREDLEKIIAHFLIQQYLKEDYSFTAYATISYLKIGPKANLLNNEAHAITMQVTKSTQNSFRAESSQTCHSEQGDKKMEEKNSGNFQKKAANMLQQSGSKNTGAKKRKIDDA

A short description of test [13]: Cytometric Cell-Based qHTS for Inhibitors of the mTORC1 Signaling Pathway in MEF (Tsc2-/-, p53-/-) Cells (AID 2660).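 Note: percent of cells above a phospho-rpS6 to PI ratio cutoff in each well; series mostly up to about 38 µM.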 A digest of the protocol:
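Readout: Alexa-488 phospho-rpS6 (Ser235/236) intensity divided by PI intensity, thresholded against 7.5 nM rapamycin wells and reported as % positive cells. PI cell count served as the viability measure. Compound exposure was 24 hrs at 37 degree Celsius.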

Test [14] can be described thus: High Content Imaging Cell-Based qHTS for Inhibitors of the mTORC1 Signaling Pathway in MEF (Tsc2-/-, p53-/-) Cells (AID 2666).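 Note: percent of cells scored positive for phospho-rpS6 Ser235/236 immunostaining by imaging.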 The essentials: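 Read-out: % positive cells per well, with thresholds from highest- and lowest-signal wells, based on phospho-rpS6 (Ser235/236) intensity normalized to Hoechst nuclear stain. Cells: Tsc2-/-, p53-/- MEFs carrying empty vector; compound 24 hrs, 37 degree Celsius.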

Test [15] is described as follows: High Content Imaging Cell-Based qHTS for Inhibitors of the mTORC1 Signaling Pathway in MEF Cells (AID 2667).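 Note: Tsc2-/- p53-/- MEFs stably re-expressing wild-type Tsc2 exposed 24 h; series mostly up to about 38 µM.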 A digest of the protocol: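 MEF (Tsc2-/-, p53-/-, WT Tsc2 re-expressed); cpd 24 h, 37 °C; PFA fix; Alexa-488 anti-p-rpS6 Ser235/236, PI, Hoechst; IN Cell imaging; Hoechst/Alexa-488 intensity ratio; % active cells, thresholds set from rapamycin and DMSO wells.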

A short description of test [16]: qHTS Assay for Modulators of Human Peripheral Myelin Protein 22 (PMP22) Expression/Activity (AID 1967; active = well fitted curve in the direction sought with a large enough effect in the signal ratio; the % refers to the signal ratio). The essentials:
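Mouse MSC80 Schwann cells carrying Pmp22 promoter–green click beetle luciferase plus EF-alpha–red luciferase control, dosed 24 h at 37 °C. Dual-filter luminescence, overlap-corrected; %Activity from green/red ratio normalised to untreated cells, concentration-response curves fitted.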

The target of test [17] is RecQ-like DNA helicase BLM (Homo sapiens) (UniProt P54132). Briefly: qHTS Validation Assay for Inhibitors of Bloom's syndrome helicase (BLM) (AID 2364). The essentials: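 BLM 50 nM in 25 mM Tris-HCl pH 8.0, 5 mM NaCl, 2 mM MgCl2, 1 mM DTT, 0.01% Tween-20, 2.5 ug/ml poly(dI-dC); 15 min cpd preinc, RT. Start: 200 nM forked DNA + 2 mM ATP (final). TAMRA read, 2 reads 2 h apart.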
Sequence of RecQ-like DNA helicase BLM (Homo sapiens) (P54132 whole entry, looked up): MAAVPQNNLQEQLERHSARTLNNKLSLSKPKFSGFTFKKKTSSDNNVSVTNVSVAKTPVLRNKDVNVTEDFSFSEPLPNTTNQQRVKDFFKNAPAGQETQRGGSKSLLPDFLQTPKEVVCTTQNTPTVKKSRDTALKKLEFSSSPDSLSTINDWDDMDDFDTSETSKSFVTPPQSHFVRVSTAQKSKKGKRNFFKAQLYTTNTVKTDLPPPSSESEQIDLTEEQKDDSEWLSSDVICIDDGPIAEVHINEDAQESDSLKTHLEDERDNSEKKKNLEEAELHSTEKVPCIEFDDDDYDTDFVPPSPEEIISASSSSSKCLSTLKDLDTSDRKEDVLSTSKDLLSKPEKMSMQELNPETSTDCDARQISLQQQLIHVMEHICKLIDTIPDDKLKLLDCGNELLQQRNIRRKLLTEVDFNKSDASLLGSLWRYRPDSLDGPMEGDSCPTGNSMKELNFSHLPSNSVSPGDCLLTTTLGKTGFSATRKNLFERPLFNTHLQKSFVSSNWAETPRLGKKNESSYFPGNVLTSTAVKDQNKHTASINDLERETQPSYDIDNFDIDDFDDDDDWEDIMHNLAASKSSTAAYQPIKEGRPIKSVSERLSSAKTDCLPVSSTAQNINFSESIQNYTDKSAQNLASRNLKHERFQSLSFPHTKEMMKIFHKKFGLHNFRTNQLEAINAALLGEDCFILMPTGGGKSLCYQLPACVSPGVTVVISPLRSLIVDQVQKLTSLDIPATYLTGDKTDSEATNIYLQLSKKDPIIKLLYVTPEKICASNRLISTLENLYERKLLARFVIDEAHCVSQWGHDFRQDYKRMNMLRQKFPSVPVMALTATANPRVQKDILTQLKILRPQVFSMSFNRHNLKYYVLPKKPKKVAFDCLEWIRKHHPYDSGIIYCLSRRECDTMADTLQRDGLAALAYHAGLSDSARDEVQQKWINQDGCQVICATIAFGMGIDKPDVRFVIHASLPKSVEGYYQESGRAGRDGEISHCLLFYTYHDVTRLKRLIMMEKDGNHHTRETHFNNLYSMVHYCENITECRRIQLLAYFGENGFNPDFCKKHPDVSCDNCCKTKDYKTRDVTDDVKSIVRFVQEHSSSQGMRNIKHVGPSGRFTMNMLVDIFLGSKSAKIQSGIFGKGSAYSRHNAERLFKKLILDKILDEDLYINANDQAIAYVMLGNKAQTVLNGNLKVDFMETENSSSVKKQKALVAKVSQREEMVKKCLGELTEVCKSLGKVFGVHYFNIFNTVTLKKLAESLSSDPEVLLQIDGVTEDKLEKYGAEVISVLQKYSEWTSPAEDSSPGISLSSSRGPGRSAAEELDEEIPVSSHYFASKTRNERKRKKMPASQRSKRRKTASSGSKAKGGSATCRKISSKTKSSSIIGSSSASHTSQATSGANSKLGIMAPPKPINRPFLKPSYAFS

Inconclusive results are not listed. Active and inactive are the calls of the source. Unless noted, calls come from the whole dose curve; as a rule, active = well fitted curve in the direction sought with a large enough effect; inconclusive = small, poorly fitted or top-dose-only effect, or another doubt; inactive = no such curve, though single readings can be large; an effect the other way counts as inactive or inconclusive.

Sequence of DNA repair nuclease/redox regulator APEX1 (Homo sapiens) (P27695 whole entry, looked up): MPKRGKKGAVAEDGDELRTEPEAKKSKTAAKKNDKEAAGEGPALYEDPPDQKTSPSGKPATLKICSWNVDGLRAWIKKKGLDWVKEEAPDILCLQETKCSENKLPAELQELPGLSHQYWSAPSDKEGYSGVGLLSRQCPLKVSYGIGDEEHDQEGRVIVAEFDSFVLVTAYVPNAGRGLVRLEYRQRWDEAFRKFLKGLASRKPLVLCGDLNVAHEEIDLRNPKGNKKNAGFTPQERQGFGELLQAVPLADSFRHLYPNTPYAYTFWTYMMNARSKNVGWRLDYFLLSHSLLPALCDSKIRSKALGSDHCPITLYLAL

In the case of `C[Se]C[C@H](N)C(=O)O`, the Potency result in test [1], in [2], in test [3], in [4], in test [5] and in test [6] was “inactive” in each case. The Potency result in [7], in test [8], in test [9], in test [10], in test [12] and in [13] was “inactive” each time. Further, the Potency result in [14] and in [15] was “inactive” each time. Besides, the result in test [11] was inactive.
As to `C[C@H](Cc1ccc2c(c1)OC(C(=O)O)(C(=O)O)O2)NC[C@H](O)c1cccc(Cl)c1`, the Potency result in [1], in test [2], in test [3], in test [4], in test [5] and in [6] was “inactive” throughout. Besides, the Potency entry in test [7], in test [8], in [9], in test [10], in test [12] and in [17] was “inactive” in each case. Besides, the Potency entry in test [13], in test [14] and in test [15] was “inactive” throughout. Also, the result in test [16] and in [11] was inactive.
Take `CC1OC1P(=O)(O)O` (stereo unspecified): the Potency entry in test [1], in [2], in test [3], in [4], in [5] and in [6] was “inactive” in each case. Further, the Potency result in test [7], in test [8], in test [9], in test [10] and in [12] was “inactive” each time. In test [11], the outcome was inactive.
As for `Cc1c2ccncc2c(C)c2c1[nH]c1ccccc12`, the Potency was 3.16 µM (active) in test [1]; 2.82 µM (active) in test [3]; 0.794 µM (active) in test [4]; 0.398 µM (active) in [5]; 0.447 µM (active) in [6]; 2 µM (active) in test [7]. For the same compound, the Potency is 1.12 µM (active) in test [8], 0.708 µM (active) in [9], 1.41 µM (active) in [10] and 10 µM (active) in [12]. Moreover, the Potency result in test [2], in test [17] and in test [15] was “inactive” each time. Moreover, the result in test [11] was inactive.
With `CCCN1CCCC2Cc3[nH]ncc3CC21` (stereo unspecified), the Potency result in [1], in [2], in test [3], in [4], in test [5] and in [6] was “inactive” throughout. Also, the Potency entry in test [7], in test [8], in test [10] and in test [12] was “inactive” in each case. For the same compound, the call in test [16] and in test [11] was inactive.
With `C=CCN1CC[C@]23c4c5ccc(O)c4O[C@H]2/C(=N/NC(=O)c2ccccc2)CC[C@@]3(O)[C@H]1C5`, the Potency result in test [1], in test [2], in test [3], in [13], in [14] and in test [15] was “inactive” each time. The Potency in test [4] was 10 µM (active); in [5], 8.91 µM (active); in test [6] it was 10 µM (active); in test [7], 3.16 µM (active); in test [9], 3.16 µM (active); in test [10], 11.2 µM (active). The compound was called inactive in test [16] and in test [11].
Take `NC(N)=NOCC[C@H](N)C(=O)O`: the Potency result in test [1], in [2], in [3], in test [4], in [5] and in [6] was “inactive” each time. Moreover, the Potency result in [7], in test [8], in test [10], in test [12], in test [13] and in [14] was “inactive” throughout. In addition, the Potency entry in test [15] was “inactive”. Further, in test [11], the outcome was inactive.
Turning to `NC(=O)CI`, the Potency result in [1], in test [2], in [3], in test [4], in test [5] and in [6] was “inactive” throughout. The Potency result in [7], in test [8], in [9], in [10], in test [13] and in test [14] was “inactive” each time. Further, the Potency result in test [15] is “inactive”.
